# CHX counter: affects cycloheximide protein synthesis inhibition readout, counter-screen; cell reporter, cycloheximide protein synthesis inhibition counterscreen; max response, %; actives 12% (n = 300,000); in the data active means max response mostly above about 13%, no sharp cut-off; inactive means mostly below about 14%; further: read at 38.3 µM for the half of the compounds with a filed dose; 0% is about no effect
# Sm TGR block: S. mansoni TGR enzyme inhibition; Q962Y6; purified TGR, DTNB reduction, TNB absorbance 405 nm; Potency, µM (titrated, usually from 114 µM), without a hit: top-dose activity change, negative = inhibition, actives largely listed as inhibitors; actives 3% (n = 360,000); active means well fitted inhibition curve with a large enough effect; inconclusive means small, poorly fitted or top-dose-only effect; inactive means no such curve, though single readings can be large or run the other way; further: potency means the concentration at half of the fitted maximal effect; on the % scale 0 is the no-effect control and ±100 the full control effect; nearly all actives have a fitted effect of over 60% in size
#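 Kinetic colorimetric format: TGR-catalysed, NADPH-driven DTNB reduction monitored via TNB absorbance. Enzyme dispensed at 20 nM; compound exposure 15 min at room temperature before reaction start.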
# Shiga toxin inh: inhibitors of Shiga toxin in Vero cells; Vero cells, Shiga toxin protein synthesis inhibition reporter; inhibition, % at 38.7 µM; actives 9.2% (n = 290,000); AID 2315; in the data active means inhibition mostly above about 28%, no sharp cut-off; inactive means mostly below about 43%; further: 0% is about no effect
# FMDV antiviral: foot and mouth disease virus antiviral activity; FMDV antiviral cell-based qHTS; Potency, µM (top dose mostly 57.9 µM), inactives show at the top dose activity change, negative = inhibition, usual class: inhibitors; actives 1.2% (n = 410,000); AID 1159524; calls by dose curve; tested in HEK293T cells; further: read-out not given here; potency means the concentration at half of the fitted maximal effect; on the % scale 0 is the no-effect control and ±100 the full control effect; nearly all actives have a fitted effect of over 45% in size
# An asterisk follows results filed as active; u = inconclusive; x = not tested or not shown; + = active, no number. Most compounds without a hit are left out; they make up all but 12% or so of the library.
SMILES,CHX counter,Sm TGR block,Shiga toxin inh,FMDV antiviral
COc1cc(C2Oc3ccccc3C=C2[N+](=O)[O-])cc(OC)c1OC (centres undefined),-9,32µM*,-13,13µM*
O=C(Nc1nc(-c2ccccc2)cs1)c1ccco1,89*,0%,122*,-1%
N#Cc1c(N)sc(=S)c2c1CCCC2,-4,28µM*,-14,0%
Cc1cc(NC(c2ccc(Cl)cc2)c2ccc3cccnc3c2O)no1 (centres undefined),-1,13µM*,-19,-19%
O=c1c(C(c2ccc(F)cc2)c2c(O)nc3n(c2=O)CCCS3)c(O)nc2n1CCCS2,-2,1.8µM*,2,-18%
Cc1ccc(CNC(=O)CCCN2C(=O)COc3ccc(C)cc32)cc1,x,5%,x,-17%
C/C(=N\NS(=O)(=O)c1ccc(C)c([N+](=O)[O-])c1)c1ccc2c(c1)OCO2,27*,-21%,19,13%
CC1(C)CCC(=O)N2CC[C@H]3C[C@H](OC(=O)Nc4ccccc4)C[C@@H]1[C@H]32,36*,-19%,39*,44%
c1ccc(CSc2ncnc3ccccc23)cc1,7,0%,18,7%
CCCCOC(=O)c1ccc(NS(=O)(=O)c2c(C)nc3scc(C)n3c2=O)cc1,x,-8%,x,-25%
COc1ccc(NC(=O)CCCc2nc(-c3ccco3)no2)c(OC)c1,x,2%,x,-12%
COC(=O)CSc1nc2cc(C)ccc2cc1C#N,46*,12%,108*,44%
CCc1cc(CN2CCOCC2)c(NC(=O)c2ccccc2)s1,27*,-19%,79*,13%
O=C(NCC1(N2CCCCC2)CCCCC1)c1ccc(-n2cc(NC(=O)c3cccnc3)cn2)cc1,x,x,x,-10%
CCCCN1C(=O)C(O)(c2c[nH]c3ccccc23)c2cc(Br)ccc21 (centres undefined),x,1%,x,-12%
CCCOc1cccc(OCC(=O)Nc2nc3ccccc3[nH]2)c1,17,9%,55,7%
Cc1ccccc1-c1noc(-c2ccc(N3CCN(C)CC3)c([N+](=O)[O-])c2)n1,x,0%,x,u
CC(=O)c1cccc(S(=O)(=O)N2CCCC(c3nc(-c4ccc(C)o4)no3)C2)c1 (centres undefined),9,50µM*,57,4%
COCCNC(=O)Cn1cc(S(=O)(=O)Cc2ccccc2Cl)c2ccccc21,x,1%,x,17%
O=C(COc1ccccc1)Nc1nccs1,30*,-1%,53*,x
Cc1ccc(/C=N/NC(=O)c2csc3c2CCCC3)cc1,27*,0%,101*,28%
O=C(NCc1ccoc1)c1ccc(NC(=O)c2ccccc2Cl)cc1,-1,35µM*,-2,-14%
CC(C)[C@H]1CN(C)CCN1Cc1cn(C)nc1-c1cccc(Cl)c1,-4,6%,1,-13%
Nc1ccc(C(=O)N/N=C/c2cn(Cc3ccc(F)cc3)c3ccccc23)cc1,33*,2%,107*,-20%
Nc1ccc2c(c1)nnn2-c1ccccc1,32*,14%,59,32%
SMILES,CHX counter,Sm TGR block,Shiga toxin inh,FMDV antiviral
COc1ccc(NC(=O)C2CCN(C(=O)c3sc4nc[nH]c(=O)c4c3C)CC2)cc1Cl,x,1%,x,-16%
COc1cccc(/C=C/c2ccccn2)c1O,50*,4%,110*,-7%
CCC(C)NC(=O)c1ccc2c(SCC(=O)O)c3c(nc2c1)CCCC3 (centres undefined),-5,8%,16,-13%
O=C(CCc1ccc(S(=O)(=O)N2CCOCC2)cc1)N/N=C/c1ccc(O)c(O)c1O,-2,-32%,6,40µM*
COP(=O)(OC)c1nc(-c2ccccc2)oc1NCc1ccccc1,-5,0%,-6,28%
CC1=C(C(=O)Nc2cccnc2)C(c2ccccc2)n2nc(SCc3ccccc3F)nc2N1 (centres undefined),x,-9%,x,6%
c1ccc(-c2csc(N3CCOCC3)n2)cc1,30*,-10%,111*,12%
COc1cccc2cc(C(=O)NCCc3c(C)[nH]c4ccc(F)cc34)c(=O)oc12,x,-3%,x,-19%
COC(=O)c1c(N2C(=O)CC(Sc3ccccc3C(=O)O)C2=O)sc2c1CCCC2 (centres undefined),3,2.5µM*,-5,-4%
CCn1cc2nc(SCC(=O)Nc3cccc(Cl)c3C)n(Cc3ccc(Cl)cc3)c(=O)c2n1,x,7%,x,-21%
Cc1cccc(NC(=O)Nc2ccc(Cl)c(Cl)c2)n1,27*,20%,72*,-35%
CC(=O)c1ccc(-c2ccc(C(=O)NCC3CCCO3)o2)cc1 (centres undefined),x,35µM*,x,3%
CN1C(=O)C(=Cc2ccc(OCC(=O)Nc3ccccc3)cc2)C(=O)N(C)C1=O,50*,-1%,75*,26%
CCN(CC)CCNC(=O)Nc1ccc2c(c1)N(Cc1ccccc1)C(=O)c1ccccc1S2,x,-3%,x,-15%
CCOC(=O)c1cccc(NC(=O)CC2C(=O)N(c3ccc(C)cc3)C(=O)N2Cc2cccc(OC)c2)c1 (centres undefined),x,-10%,x,-14%
N=C(N)S/C=C\C(=O)O,x,x,x,6%
COCCNC(=O)CN1CCC(NC(=O)c2ccco2)CC1,22*,-1%,50,-19%
CCOCCOC(=O)c1ccc(NC(=O)/C=C/c2ccc(OC)c(OC)c2)cc1,x,-6%,x,20µM*
O=C(O)c1ccc(CSc2nnnn2-c2ccc(F)cc2)cc1,-1,-10%,-7,-5%
Cn1cnc(Sc2ncnc3nc[nH]c23)c1[N+](=O)[O-],7,u,7,u
CCOC(=O)c1ccc(N=C2C(=S)N(c3ccc(C(=O)OCC)cc3)C(=N)N2/N=C/c2ccccc2)cc1,12,-14%,33*,-5%
CCc1nnc(NS(=O)(=O)c2ccc(NC(=S)NC(=O)c3ccc(OC)c(OC)c3)cc2)s1,-2,40µM*,-6,12%
CC(C)Cn1c(C(C)C)nc([N+](=O)[O-])c1S(=O)(=O)c1ccc(F)cc1,-5,1.8µM*,-8,16µM*
O=C(Nc1nnc(-c2ccco2)s1)C1CCCCC1,42*,0%,71*,25%
O=C(/C(=C/O)N=Nc1ccccc1)c1ccncc1,-4,-19%,-2,u
SMILES,CHX counter,Sm TGR block,Shiga toxin inh,FMDV antiviral
O=C(O)C(=O)Nc1ncn[nH]1,x,x,x,0%
COC(=O)CN1C(=O)S/C(=C/c2ccc(N3CCCCC3)o2)C1=O,9,7.1µM*,-3,21%
Cc1nn2c(=O)cc(COC(=O)c3ccccc3NC(=O)C(C)C)nc2s1,x,-3%,x,u
Cc1ccc(OCc2ccc(C(=O)NCc3cccnc3)cc2)cc1C,33*,x,52*,-16%
COc1ccc(C2Nc3ccccc3C(=O)N2c2ccc(F)cc2)cc1CSc1ccccn1 (centres undefined),15*,-8%,12,-9%
CCOc1ccc(N2C(=O)CC(N3CCN(c4ccccc4OC)CC3)C2=O)cc1 (centres undefined),1,40µM*,17,-4%
COCCn1c(C)cc(C2=NNC(=Nc3ccc(Cl)cc3Cl)SC2)c1C,-3,-2%,-10,5%
Cc1ccc(CN(C(=O)c2ccccc2C)C2CCS(=O)(=O)C2)o1 (centres undefined),-1,-31%,-8,0%
COc1ccc(C(=O)N(Cc2cc(OC)c(OC)c(OC)c2)C2CCS(=O)(=O)C2)cc1Cl (centres undefined),x,-1%,x,-6%
Clc1cccc2sc(N3CCN(c4ccccc4)CC3)nc12,17,-2%,19,3%
COc1ccc(-c2cc(C(=O)N3CCN(c4ccccc4)CC3)c3ccccc3n2)cc1,27*,0%,63*,2%
Cc1cc(C)cc(NC(=O)CN(C)S(=O)(=O)c2ccc3c(c2)CCC(=O)N3)c1,x,-1%,x,-4%
COc1ccc(/C=C/C(=O)Nc2nc3n(n2)C(c2ccccc2)C=C(c2ccccc2)N3)cc1 (centres undefined),x,0%,x,-13%
CCN1CCN(c2oc(COc3ccc(-c4ccccc4)cc3)nc2C#N)CC1,20*,-6%,2,u
O=C(c1noc2c1CCc1ccccc1-2)N1CCc2ccccc2C1,28*,-10%,60*,x
O=C(NCc1ccc(F)cc1)c1ccc(NC(=O)C2CCCO2)cc1 (centres undefined),-5,2%,-12,-9%

# Screening data as filed in PubChem BioAssay.
